Measured values as given in PubChem BioAssay (Tox21).
Records with an inconclusive call do not appear. The source made the active and inactive calls. Unless noted, calls come from the whole dose curve. Where a SMILES comes first, the peptide text is derived from it. [ ]: non-standard residue; d: D form. pGlu = O=C1CC[C@@H](C(=O)O)N1

Legend:
[1] = qHTS assay to identify small molecule agonists of the peroxisome proliferator-activated receptor delta (PPARd) signaling pathway - cell viability counter screen (AID 743211; active = well fitted curve in the direction sought with a large enough effect in the repeat runs; an effect the other way counts as inactive or inconclusive; note: nearly all actives have a fitted effect of over 55% in size)
Procedure, shortened: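 In the same wells used for beta-lactamase reporter measurement, cytotoxicity is scored by CellTiter-Glo. HEK293H PPARd-bla cells receive compound for 17 h at 37C following a 5 h settling period.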

[2] = target: Peroxisome proliferator-activated receptor delta (Homo sapiens) (UniProt Q03181); test: qHTS assay to identify small molecule agonists of the peroxisome proliferator-activated receptor delta (PPARd) signaling pathway (AID 743212)
Procedure, shortened: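 Read-out: beta-lactamase FRET fluorescence after 2 h room-temperature incubation with LiveBLAzer B/G substrate. Cells were HEK293H carrying a UAS-bla reporter for PPARd, treated at 37 C with DMSO-dissolved compounds.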

[3] = qHTS assay to identify small molecule antagonists of the peroxisome proliferator-activated receptor delta (PPARd) signaling pathway - cell viability counter screen (AID 743213; active = well fitted curve in the direction sought with a large enough effect in the repeat runs; an effect the other way counts as inactive or inconclusive; note: nearly all actives have a fitted effect of over 50% in size)
Procedure, shortened: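 Luminescence from CellTiter-Glo, added after the bla read and incubated 30 min at room temperature, gives viability of HEK293H PPARd-bla cells exposed to compounds for 17 h at 37 C with 300 nM L165041.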

[4] = target: Peroxisome proliferator-activated receptor delta (Homo sapiens) (UniProt Q03181); test: qHTS assay to identify small molecule antagonists of the peroxisome proliferator-activated receptor delta (PPARd) signaling pathway (AID 743215; active = well fitted inhibition curve with a large enough effect in the signal ratio in the repeat runs, not every such curve was filed as active; the % refers to the signal ratio;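 note: cells stimulated with agonist L165041 at 300 nM final during compound exposure; series mostly up to about 62 µM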)
Procedure, shortened: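 Plated HEK293H PPARd-bla cells rested 5 h at 37 C and 5% CO2. Compound, then agonist L165041 at 300 nM final, was added; 17 h at 37 C followed. Substrate loading, 2 h room temperature, fluorescence measured.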

[5] = qHTS assay to identify small molecule agonists of the farnesoid-X-receptor (FXR) signaling pathway - cell viability counter screen (AID 743218; active = well fitted curve in the direction sought with a large enough effect in the repeat runs; an effect the other way counts as inactive or inconclusive; note: nearly all actives have a fitted effect of over 45% in size)
Procedure, shortened: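 Viability of FXR-bla HEK 293T cells is measured by ATP-based CellTiter-Glo luminescence following 16 h compound treatment at 37 C and a prior 2 h room-temperature beta-lactamase substrate step.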

[6] = qHTS assay to identify small molecule antagonists of the farnesoid-X-receptor (FXR) signaling pathway - cell viability counter screen (AID 743221; active = well fitted cell-killing curve with a large enough effect in the repeat runs, not every such curve was filed as active; note: nearly all actives have a fitted effect of over 50% in size)
Procedure, shortened: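 Here viability was scored by luminescence after CellTiter-Glo addition to wells already read for beta-lactamase. Prior treatment: compound plus CDCA (50 uM final), 16 h, 37 C, HEK 293T FXR-bla cells.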

[7] = target: Vitamin D3 receptor (Homo sapiens) (UniProt P11473); test: qHTS assay to identify small molecule agonists of the vitamin D receptor (VDR) signaling pathway (AID 743222)
Procedure, shortened: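 Fluorescence from cleaved LiveBLAzer B/G FRET substrate served as readout. VDR-bla cells had been treated 16 h at 37C with test compounds in DMSO, following a 4 h settling period, and substrate was loaded for 2 h at RT.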

[8] = target: Vitamin D3 receptor (Homo sapiens) (UniProt P11473); test: qHTS assay to identify small molecule antagonists of the vitamin D receptor (VDR) signaling pathway (AID 743223; active = well fitted inhibition curve with a large enough effect in the signal ratio in the repeat runs, not every such curve was filed as active; the % refers to the signal ratio)
Procedure, shortened: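 Inhibition of agonist-driven VDR signalling is scored in VDR-bla cells: 3 nM final 1alpha,25-dihydroxyvitamin D3 plus compound, 16 h at 37C, then beta-lactamase detection by FRET substrate fluorescence after 2 h.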

[9] = qHTS assay to identify small molecule agonists of the vitamin D receptor (VDR) signaling pathway - cell viability counter screen (AID 743224; active = well fitted curve in the direction sought with a large enough effect in the repeat runs; an effect the other way counts as inactive or inconclusive; note: series mostly up to about 63 µM; nearly all actives have a fitted effect of over 50% in size)
Procedure, shortened: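 Compounds were pin-transferred onto VDR-bla cells plated 4 h earlier; following 16 h incubation at 37C, cell viability was quantified by CellTiter-Glo luminescence after 30 min at room temperature.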

[10] = qHTS assay to identify small molecule antagonists of the vitamin D receptor (VDR) signaling pathway - cell viability counter screen (AID 743225; active = well fitted curve in the direction sought with a large enough effect in the repeat runs; an effect the other way counts as inactive or inconclusive; note: nearly all actives have a fitted effect of over 50% in size)
Procedure, shortened: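 Compounds were pinned onto VDR-bla HEK 293T cells together with 1-alpha,25-dihydroxyvitamin D3 at 3 nM final. After 16 h at 37C and 5% CO2 plus the reporter readout, cell viability was measured by CellTiter-Glo luminescence (30 min, room temperature).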

[11] = qHTS assay to identify small molecule agonists of the NFkB signaling pathway - cell viability counter screen (AID 1159515); note: series mostly up to about 61 µM; nearly all actives have a fitted effect of over 55% in size
Procedure, shortened: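 Parallel cytotoxicity counter screen in ME-180 cells carrying an NFkB-response-element beta-lactamase reporter, 2,000 cells/well. Compound exposure lasted 5 hr at 37 C, 5% CO2. Cell viability was quantified by CellTiter-Glo luminescence.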

[12] = qHTS assay to identify small molecule agonists of the endoplasmic reticulum stress response signaling pathway (AID 1159516; active = well fitted activation curve with a large enough effect in the signal ratio in the repeat runs, not every such curve was filed as active; the % refers to the signal ratio)
Procedure, shortened: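 Using a HeLa line with an ESRE-driven beta-lactamase gene, agonist activity was measured by FRET substrate fluorescence (460 and 530 nm emission) after cells were treated with compounds for 5 hr at 37 C and 5% CO2.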

[13] = qHTS assay to identify small molecule agonists of the endoplasmic reticulum stress response signaling pathway - cell viability counter screen (AID 1159517)
Procedure, shortened: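 Steps: seed 1,500 ESRE-bla HeLa cells per well; incubate overnight at 37 C, 5% CO2; add compounds in DMSO for 5 hr; run FRET substrate 2 hr RT; add CellTiter-Glo, wait 30 min, read luminescence.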

[14] = qHTS assay to identify small molecule antagonists of the retinoid-related orphan receptor gamma (ROR-gamma) signaling pathway - cell viability counter screen (AID 1159520; active = well fitted curve in the direction sought with a large enough effect in the repeat runs; an effect the other way counts as inactive or inconclusive; note: nearly all actives have a fitted effect of over 50% in size)
Procedure, shortened: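 Tet-on ROR gamma CHO cells were given compounds for 2 hr, then doxycycline hyclate at 1 uM final, and incubated 16 hr at 37 C. Viability was measured as ATP content by CellTiter-Glo luminescence.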

[15] = target: Nuclear receptor ROR-gamma (Homo sapiens) (UniProt P51449); test: qHTS assay to identify small molecule antagonists of the retinoid-related orphan receptor gamma (ROR-gamma) signaling pathway (AID 1159521; active = well fitted curve in the direction sought with a large enough effect in the repeat runs; an effect the other way counts as inactive or inconclusive)
Procedure, shortened: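 Test compounds were applied to Tet-on RORγ CHO cells 2 h ahead of doxycycline hyclate (1 uM final). Luciferase reporter activity was quantified by luminescence after 16 h at 37 C and 5% CO2.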

[16] = qHTS assay to identify small molecule agonists of the AP-1 signaling pathway - cell viability counter screen (AID 1159525); note: nearly all actives have a fitted effect of over 55% in size
Procedure, shortened: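 Same-well cytotoxicity counter screen of the Tox21 10K library in ME-180 cells. The readout is ATP-dependent luminescence after 5 h compound treatment. Data are normalised to DMSO and tetra n-octyl ammonium bromide controls.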

[17] = qHTS assay to identify small molecule agonists of the AP-1 signaling pathway (AID 1159526)
[18] = target: Retinoic acid receptor RXR-alpha (Homo sapiens) (UniProt P19793); test: qHTS assay to identify small molecule agonists of the RXR signaling pathway (AID 1159527); note: nearly all actives have a fitted effect of over 35% in size
Procedure, shortened: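 Using 9-cis retinoic acid as the reference agonist, chemicals were tested in HEK 293T cells […] for 16 hr; substrate loading lasted 2 hr at room temperature.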

[19] = target: Bile acid receptor (Homo sapiens) (UniProt Q96RI1); test: qHTS assay to identify small molecule antagonists of the farnesoid-X-receptor (FXR) signaling pathway (AID 743217; active = well fitted inhibition curve with a large enough effect in the signal ratio in the repeat runs, not every such curve was filed as active; the % refers to the signal ratio)
Procedure, shortened: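 Screen of the Tox21 10K library in quantitative HTS format using FXR-UAS-bla HEK 293T reporter cells. Agonist chenodeoxycholic acid, 50 uM final, added with compounds; 16 h incubation at 37 °C; beta-lactamase FRET fluorescence measured.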

[20] = target: Bile acid receptor (Homo sapiens) (UniProt Q96RI1); test: qHTS assay to identify small molecule agonists of the farnesoid-X-receptor (FXR) signaling pathway (AID 743220; active = well fitted activation curve with a large enough effect in the signal ratio in the repeat runs, not every such curve was filed as active; the % refers to the signal ratio)
Procedure, shortened: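 FXR-UAS-bla HEK 293T cells carrying a UAS-driven beta-lactamase reporter were plated for 5 h at 37C/5% CO2, then exposed to DMSO-dissolved Tox21 10K compounds for 16 h at 37C. A LiveBLAzer B/G FRET substrate was loaded for 2 h at room temperature before fluorescence reading.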

Measured: Potency

Sequence of Peroxisome proliferator-activated receptor delta (Homo sapiens) (Q03181 whole entry, looked up): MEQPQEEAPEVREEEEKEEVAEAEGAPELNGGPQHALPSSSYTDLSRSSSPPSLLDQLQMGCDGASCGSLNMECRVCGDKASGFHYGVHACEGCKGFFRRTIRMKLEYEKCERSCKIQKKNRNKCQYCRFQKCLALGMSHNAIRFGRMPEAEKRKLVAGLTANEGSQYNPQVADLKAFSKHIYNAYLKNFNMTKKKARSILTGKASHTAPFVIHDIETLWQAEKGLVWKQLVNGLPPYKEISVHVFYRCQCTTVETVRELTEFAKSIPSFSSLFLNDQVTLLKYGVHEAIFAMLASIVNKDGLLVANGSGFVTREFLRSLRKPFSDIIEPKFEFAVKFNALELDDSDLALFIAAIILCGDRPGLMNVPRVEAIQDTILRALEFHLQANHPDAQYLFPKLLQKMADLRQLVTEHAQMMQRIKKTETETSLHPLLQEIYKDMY
Sequence of Bile acid receptor (Homo sapiens) (Q96RI1 whole entry, looked up): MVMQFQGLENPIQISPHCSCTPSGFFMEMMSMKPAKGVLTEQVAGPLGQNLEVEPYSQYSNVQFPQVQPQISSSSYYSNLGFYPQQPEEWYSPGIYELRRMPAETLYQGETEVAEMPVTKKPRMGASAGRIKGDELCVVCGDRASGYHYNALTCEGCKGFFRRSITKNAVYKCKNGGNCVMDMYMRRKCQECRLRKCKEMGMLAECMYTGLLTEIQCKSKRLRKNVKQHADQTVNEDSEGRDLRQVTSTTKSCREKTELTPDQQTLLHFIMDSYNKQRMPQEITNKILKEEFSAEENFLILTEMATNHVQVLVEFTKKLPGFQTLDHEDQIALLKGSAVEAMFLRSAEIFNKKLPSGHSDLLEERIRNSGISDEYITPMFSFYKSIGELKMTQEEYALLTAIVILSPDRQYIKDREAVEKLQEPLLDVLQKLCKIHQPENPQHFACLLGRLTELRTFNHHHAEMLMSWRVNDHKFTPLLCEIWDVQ
Sequence of Vitamin D3 receptor (Homo sapiens) (P11473 whole entry, looked up): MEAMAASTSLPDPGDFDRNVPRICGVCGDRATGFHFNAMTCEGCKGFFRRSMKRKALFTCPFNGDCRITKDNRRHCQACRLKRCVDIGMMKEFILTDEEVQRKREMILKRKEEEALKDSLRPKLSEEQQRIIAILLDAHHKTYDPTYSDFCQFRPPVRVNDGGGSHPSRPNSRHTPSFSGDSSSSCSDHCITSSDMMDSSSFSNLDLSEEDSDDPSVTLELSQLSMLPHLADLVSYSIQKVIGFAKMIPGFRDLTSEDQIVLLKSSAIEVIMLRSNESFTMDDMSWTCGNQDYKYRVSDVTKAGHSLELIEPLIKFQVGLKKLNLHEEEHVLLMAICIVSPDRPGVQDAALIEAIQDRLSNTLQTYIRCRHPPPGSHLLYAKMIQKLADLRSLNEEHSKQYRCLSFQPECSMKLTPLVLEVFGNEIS
Sequence of Retinoic acid receptor RXR-alpha (Homo sapiens) (P19793 whole entry, looked up): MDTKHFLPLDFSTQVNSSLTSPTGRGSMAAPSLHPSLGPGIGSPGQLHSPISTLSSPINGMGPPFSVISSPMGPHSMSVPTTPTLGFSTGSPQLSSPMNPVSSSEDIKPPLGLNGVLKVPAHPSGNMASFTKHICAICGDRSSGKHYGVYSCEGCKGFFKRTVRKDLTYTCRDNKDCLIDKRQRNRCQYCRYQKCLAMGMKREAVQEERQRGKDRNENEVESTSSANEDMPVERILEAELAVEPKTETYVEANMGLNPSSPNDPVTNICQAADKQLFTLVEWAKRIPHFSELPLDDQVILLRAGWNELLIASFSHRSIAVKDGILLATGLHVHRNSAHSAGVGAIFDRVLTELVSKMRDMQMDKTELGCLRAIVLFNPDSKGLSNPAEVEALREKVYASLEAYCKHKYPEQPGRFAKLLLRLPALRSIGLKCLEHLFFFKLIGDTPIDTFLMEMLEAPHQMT

CCOc1ccccc1OCC
not listed: [19] | [20]
inactive: all other assays above

COCCOC[C@H](CC1(C(=O)NC2CCC(C(=O)O)CC2)CCCC1)C(=O)Oc1ccc2c(c1)CCC2 (stereo partly drawn)
not listed: [8] | [19] | [20]
inactive: all other assays above

CC(=O)c1cnccn1
inactive: all assays above

Cc1ccc(C(=O)Nc2ccc(S(=O)(=O)O)c3cc(S(=O)(=O)O)cc(S(=O)(=O)O)c23)cc1NC(=O)c1cccc(NC(=O)Nc2cccc(C(=O)Nc3cc(C(=O)Nc4ccc(S(=O)(=O)O)c5cc(S(=O)(=O)O)cc(S(=O)(=O)O)c45)ccc3C)c2)c1
not listed: [19] | [20]
inactive: all other assays above

CC(=O)O[C@@]12CO[C@@H]1C[C@H](O)[C@@]1(C)C(=O)[C@H](O)C3=C(C)[C@@H](OC(=O)[C@H](O)[C@@H](NC(=O)OC(C)(C)C)c4ccccc4)C[C@@](O)([C@@H](OC(=O)c4ccccc4)[C@H]21)C3(C)C
not listed: [8] | [19]
inactive: all other assays above

NC(=O)Cc1cccc2ccccc12
not listed: [7] | [8] | [10]
inactive: all other assays above

COc1cc(C)nc(-n2nc(C)cc2OC)n1
not listed: [7] | [8] | [20]
inactive: all other assays above

O=C(O)c1cn(C2CC2)c2cc(N3CCNCC3)c(F)cc2c1=O
not listed: [5] | [7] | [8] | [9] | [10]
inactive: all other assays above

O=C1c2ccccc2C(=O)c2cc(O)ccc21
not listed: [19] | [20]
inactive: all other assays above

CC(C)C(=O)OC(=O)C(C)C
not listed: [8] | [19] | [20]
inactive: all other assays above

CC(=O)c1ccc2ccccc2c1
inactive: all assays above

CC(C)(C)C(=O)c1ccccc1
inactive: all assays above

CCC(=O)OCc1ccccc1
not listed: [19] | [20]
inactive: all other assays above

CNCCO
not listed: [5] | [6] | [7] | [8]
inactive: all other assays above

Cc1cccc(C)c1NC(=O)CC12CCCN1CCC2
not listed: [7] | [8]
inactive: all other assays above

CCCCc1nc(Cl)c(CO)n1Cc1ccc(-c2ccccc2-c2nn[nH]n2)cc1
not listed: [5] | [7] | [8]
inactive: all other assays above

C=C(C)C(=O)OCC(O)CO (stereo not drawn)
not listed: [6]
inactive: all other assays above

CCOC(=O)C(=O)CCCCCCl
not listed: [19]
inactive: all other assays above

CC(C)(C#N)Nc1nc(Cl)nc(NC2CC2)n1
not listed: [5] | [6] | [8]
inactive: all other assays above

CC12CCC(C(=O)C1=O)C2(C)C (stereo not drawn)
not listed: [5]
inactive: all other assays above

OCCc1ccccn1
not listed: [10] | [19] | [20]
inactive: all other assays above

NC(=O)N[C@@H](CCC(=O)O)C(=O)O
not listed: [5]
inactive: all other assays above

CCOC(=O)OC(C)OC1=C(C(=O)Nc2ccccn2)N(C)S(=O)(=O)c2ccccc21 (stereo not drawn)
not listed: [8] | [19] | [20]
inactive: all other assays above

CCC(C)(CCCC(C)C)OC(C)=O (stereo not drawn)
inactive: all assays above

CC(=O)c1ccccc1[N+](=O)[O-]
not listed: [19] | [20]
inactive: all other assays above

C=C(C)C(=O)OCC1CCCO1 (stereo not drawn)
inactive: all assays above

Cc1nc2ccc(CN(C)c3ccc(C(=O)N[C@@H](CCC(=O)O)C(=O)O)s3)cc2c(=O)[nH]1
not listed: [19]
inactive: all other assays above

CCNC(=O)[C@@H]1CCCN1C(=O)[C@H](CCCN=C(N)N)NC(=O)[C@H](CC(C)C)NC(=O)CNC(=O)[C@H](Cc1ccc(O)cc1)NC(=O)[C@H](CO)NC(=O)[C@H](Cc1c[nH]c2ccccc12)NC(=O)[C@H](Cc1cnc[nH]1)NC(=O)[C@@H]1CCC(=O)N1 ([pGlu]HWSYGLRP-NHEt)
not listed: [19] | [20]
inactive: all other assays above

CC(=O)N[C@H]1[C@H]([C@H](O)[C@H](O)CO)OC(C(=O)O)=C[C@@H]1N=C(N)N
not listed: [8] | [19] | [20]
inactive: all other assays above
